# Laboratory results: ChEMBL document CHEMBL1157539, “Thousands of chemical starting points for antimalarial lead identification” (Nature, 2010)
# Assays:
# Assay type in all cases: functional
# Plasmodium falciparum [1] = experiment: GSK_TCMDC: Inhibition of Plasmodium falciparum 3D7 in whole red blood cells, using parasite LDH activity as an index of growth. Test compounds present at 2uM
# Plasmodium falciparum [2] = experiment: GSK_TCMDC: Inhibition of Plasmodium falciparum Dd2 in whole red blood cells, using parasite LDH activity as an index of growth. Test compounds present at 2uM
# HepG2 = experiment: GSK_TCMDC: Percent inhibition of human HepG2 cell line. Test compounds present at 10uM.
Compound,Inhibition (Plasmodium falciparum [1]),Inhibition (Plasmodium falciparum [2]),Inhibition (HepG2)
Cl.O=C(NC1CCC(CCN2CCc3ccc(-c4cnccn4)cc3CC2)CC1)c1cccc(-n2cccn2)c1 (configuration not stated),93%,1%,23%
Br.CCc1cccc(OCCCON2C(=N)N=C(N)NC2(C)C)c1,95%,94%,63%
Cc1cc(O)c(C(C)C)cc1C1(c2cc(C(C)C)c(O)cc2C)OC(=O)c2ccccc21,95%,18%,8%
Cc1ccc2nc(C)cc(N/N=C/c3cccc([N+](=O)[O-])c3)c2c1,100%,99%,0%
COc1ccccc1CNC(=O)c1cc(OC)c(OC)cc1NC(=O)c1cccs1,88%,71%,12%
COc1cc2c(cc1C(F)(F)F)N(C(=O)Nc1cc(-c3ccncc3)cc(-c3cccnc3)c1)CC2,95%,50%,64%
c1ccc(Oc2ccc(Nc3ccnc4ccc(-c5ccccn5)cc34)cc2)cc1,80%,10%,4%
Cl.O=C(Nc1cc(Cl)cc(Cl)c1)c1cnn(-c2ccc(F)cc2)c1C1CCNCC1,90%,0%,13%
O=C(/C=C/c1ccc(Cl)c(Cl)c1)NCCCCCN1CCC(NC(=O)c2cccc(Cl)c2)CC1,98%,23%,12%
COc1cc(OCCCN(C)Cc2ccc(OC)c(OC)c2)ccc1NC(=O)c1cccc2c(O)c3cccc(F)c3nc12,94%,62%,10%
O=C(Nc1ccc(I)cc1)N1CCc2sccc2C1CN1CCCCC1 (configuration not stated),90%,0%,33%
CC(=O)Nc1ccc(CN2CCC(NC(=O)c3ccc(-c4cccc(OC(C)C)c4)s3)CC2)cc1.O=C(O)C(F)(F)F,89%,13%,14%
CC(C)C(C(=O)Nc1ccc(S(=O)(=O)N(C)C)cc1)c1ccc(Cl)cc1 (configuration not stated),100%,98%,27%
CC(C)(C)Oc1ccc(NC(=O)c2ccccc2O)cc1,86%,67%,4%
Cc1ccccc1N1CCN(c2ccc(C(=O)Nc3ccccc3)cn2)CC1.O=C(O)C(F)(F)F,95%,69%,44%
CC(C)(CNCc1cccc(Oc2cccc(C(F)(F)F)c2)c1)c1nc(-c2ccnc(N)n2)c(-c2ccc(Cl)c(O)c2)[nH]1.Cl,99%,98%,23%
O=C(Cc1ccccc1)NC(c1ccc(Cl)cc1)c1ccc2cccnc2c1O (configuration not stated),93%,64%,50%
CCOC(=O)c1ccc(COc2ccc(C)nc2)cc1,100%,0%,14%
COc1ccc(-c2nc(NC(=O)CSc3ccc([N+](=O)[O-])cc3)sc2C)cc1,100%,100%,0%
O=C(O)C(F)(F)F.Oc1ccc2[nH]c(-c3cccc(F)c3)nc2c1CNCc1ccccc1,92%,55%,29%

Compound,Inhibition (Plasmodium falciparum [1]),Inhibition (Plasmodium falciparum [2]),Inhibition (HepG2)
Cl.c1ccc2c(Nc3ccc(OCCOCCOc4ccc(Nc5c6ccccc6nc6ccccc56)cc4)cc3)c3ccccc3nc2c1,100%,97%,38%
COc1cc(NC(=O)c2sc(-c3ccc(Cl)cc3)cc2NC(=O)N2CCCC2)ccc1OCCN1CCCC1,100%,61%,22%
Cc1cc(N(C)C)nc(Nc2ccc(NC(=O)Nc3ccccc3)cc2)n1,100%,100%,10%
COc1cc(Nc2nccc(N3CCC(NC(=O)Nc4cc(C)ccc4C)C3)n2)cc(OC)c1OC (configuration not stated),91%,52%,13%
COC(=O)Cn1c(C2CCN(CC3CCN(C(=O)/C=C/c4ccc(Cl)c(Cl)c4)CC3)CC2)nc2ccccc21,86%,2%,19%
Cc1[nH]c2ccccc2c1C(=O)C(C)Sc1nnc(-c2ccccc2F)o1 (configuration not stated),99%,99%,24%
COc1ccccc1C1CCN(Cc2csc(NC(=O)c3ccc(-c4ccc(C(F)(F)F)cc4)cc3)n2)CC1,85%,23%,62%
CCc1ccc(CN2CCC(NC(=O)c3cc(-c4ccc(N(C)C)cc4)cs3)C2)cc1.O=C(O)C(F)(F)F (configuration not stated),90%,7%,29%
O=C(Nc1cc(C(F)(F)F)cc(C(F)(F)F)c1)Nc1cc(C(F)(F)F)cc(C(F)(F)F)c1,97%,100%,5%
CCN(CC)CCc1ccc2c(=O)cc(CCc3cccc(F)c3F)n(CC(=O)N(C)Cc3ccc(-c4ccc(C(F)(F)F)cc4)cc3)c2c1.O=C(O)C(O)C(O)C(=O)O,97%,45%,98%
CCCCOC(=O)c1ccc(NC(=O)Nc2ccc(Cn3ncc(N4CCCNCC4)c(Cl)c3=O)cc2)cc1.O=C(O)C(F)(F)F,92%,74%,2%
Cl.O=c1nc(NCCCNCc2cc3c(Cl)cc(Cl)cc3[nH]2)[nH]c2ccsc12,96%,11%,62%
O=C1CC(C(=O)Nc2cccc(-c3cccc(-c4nc5ccccc5[nH]4)c3)c2)c2ccccc2N1 (configuration not stated),84%,32%,0%
OC(CNCc1ccccc1OCc1ccccc1)c1cc(Br)cs1 (configuration not stated),97%,88%,16%
COC(=O)c1cccc(N2CCN(CCCNC(=O)/C(=C/C=C/c3cc4cc(Cl)c(Cl)cc4[nH]3)OC)CC2)c1.Cl,100%,59%,38%
CN=C(S)NN=C(C)c1ccccn1,98%,99%,64%
COc1ccc(-c2nc(NC(=O)Cc3ccc(OC)c(OC)c3)sc2C)cc1,93%,22%,33%
O=C(/C=C/c1ccccc1O)NCCCCCN1CCC(c2c[nH]c3ccccc23)CC1,95%,1%,7%
O=C(NCC1CCN(Cc2ccc3c(c2)OCCO3)C1)c1cc(-c2ccccc2F)cs1.O=C(O)C(F)(F)F (configuration not stated),95%,0%,18%
CS(=O)(=O)CCNCc1cccc(-c2cc3c(Nc4ccc5c(cnn5Cc5ccccc5)c4)ncnc3s2)c1.O=C(O)C(F)(F)F,100%,100%,36%

Compound,Inhibition (Plasmodium falciparum [1]),Inhibition (Plasmodium falciparum [2]),Inhibition (HepG2)
Cc1ccc2nc(C)n(C3CCN(C(=O)Cc4ccc(F)c(F)c4)CC3)c2c1,100%,100%,4%
Cn1c(Nc2cc(C(C)(C)C)on2)nc2cc(Nc3ccnc(Nc4ccc(CS(C)(=O)=O)cc4)n3)ccc21,100%,68%,37%
Cl.N#Cc1ccc2c(c1)CN(CCC1CCC(NC(=O)c3cc4cnccc4[nH]3)CC1)CC2 (configuration not stated),97%,28%,13%
CCN(CC)CCCCOc1ccc2c(c1)C(=O)c1cc(OCCCCN(CC)CC)ccc1-2.Cl,100%,44%,24%
Cc1ccc(Cn2ncc(NC3CCNCC3)c(Cl)c2=O)cc1NC(=O)Nc1ccc(-c2ccccc2)cc1.O=C(O)C(F)(F)F,99%,61%,18%
COc1cccc(-c2cnc(-c3ccncc3)nc2C2CCN(Cc3ccc(NC(C)=O)cc3)CC2)c1,89%,0%,17%
CO.Cc1nc(N)nc(N)c1OCc1cccc2c1ccc1ccccc12.Cl,95%,16%,54%
Cc1cccc(-c2nn(-c3ccccc3)c3[nH]c(=O)c(CN4CCSCC4)cc23)c1,98%,98%,0%
N#Cc1ccc(N/C(=N\c2ccccc2Br)N(C2CCCCC2)C2CCCCC2)c(O)c1,99%,96%,4%
CCCCCCn1c(Sc2ccc(C#N)c([N+](=O)[O-])c2)nnc1-c1cccc(Cl)c1,96%,90%,17%
CS(=O)(=O)c1ccc2nc(NC(=O)c3csnn3)sc2c1,90%,95%,3%
COc1ccc2[nH]ccc(=NN=Cc3ccccc3Cl)c2c1,100%,99%,29%
CCCCNC(=O)c1cc(CNC2CCCCC2)ccc1-c1cccc(CNCc2ccc(-c3ccccc3)cc2)c1.O=C(O)C(F)(F)F,100%,85%,100%
CCCCCCCN1CC[C@@H](CCCc2ccnc3ccc(OC)cc23)[C@@H](CCN)C1.O=C(O)C(=O)O,100%,11%,50%
CC(CN(C)C)C(=O)Nc1ccc(-c2cccc(-c3nc4cc(C(F)(F)F)ccc4[nH]3)c2)cc1 (configuration not stated),100%,85%,30%
O=C(Nc1cccc(-c2cccc(-c3nc4cc(C(F)(F)F)ccc4[nH]3)c2)c1)c1c[nH]cn1,100%,100%,14%
COc1cc(C2=NN(S(=O)(=O)c3c(Cl)cc(Cl)cc3Cl)CCCC2)ccc1Cl,98%,97%,3%
O=C(NCCN1CCCC1)c1cccc(-c2ccc(-c3nc4cc(C(F)(F)F)ccc4[nH]3)cc2)c1,100%,99%,34%
[O-][S+]1c2ccccc2Sc2ccccc21,99%,0%,48%
